Screening data (PubChem BioAssay)
Shiga toxin inh – inhibitors of Shiga toxin in Vero cells; Vero cells, Shiga toxin protein synthesis inhibition reporter; actives 9.2% (n = 290,000); AID 2315; inhibition, % at 38.7 µM; in the data active means inhibition mostly above about 28%, no sharp cut-off; inactive means mostly below about 43%; further: 0% is about no effect
Pf growth 48h – inhibits P. falciparum growth in the first generation, 48 h; P. falciparum luciferase growth in erythrocytes, 48 h; actives 5.9% (n = 310,000); Potency, µM (highest dose often 28.7 µM), inactives show top-dose activity change, negative = inhibition, hits mostly inhibitors; AID 504832; further: potency means the concentration at half of the fitted maximal effect; on the % scale 0 is the no-effect control and ±100 the full control effect
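Growth was read as firefly luciferase luminescence after a 48 h, 37 C, 5% CO2 exposure of compounds to reporter-bearing P. falciparum cultures (0.1% parasitemia, 2% hematocrit final) in Albumax-supplemented RPMI 1640.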
Sm TGR inh – inhibitors of Schistosoma mansoni thioredoxin glutathione reductase | AID 485364 | purified TGR, DTNB reduction, TNB absorbance 405 nm | actives 3% (n = 360,000) | Potency, µM (doses to about 114 µM), for inactives: top-dose activity change, negative = inhibition, actives largely listed as inhibitors | Q962Y6; further: potency means the concentration at half of the fitted maximal effect; on the % scale 0 is the no-effect control and ±100 the full control effect; nearly all actives have a fitted effect of over 60% in size
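First, TGR (20 nM dispensed) and NADPH were mixed with compound. Second, a 15 min room-temperature incubation followed. Third, further NADPH and then DTNB were added to start the reaction. Finally, TNB absorbance was monitored kinetically.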
NS1 function inh – inhibitors of influenza NS1 protein function | Potency, µM (titrated, usually from 46.1 µM), inactives show at the top dose activity, positive = more growth | actives 0.4% (n = 270,000); calls by dose curve; further: potency means the concentration at half of the fitted maximal effect; actives are rising curves; nearly all actives have a fitted effect of over 50% in size
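Growth recovery, yeast-based: influenza A NS1 expressed in S. cerevisiae causes slow growth, and suppressors are detected by OD600. The parent strain without NS1 is used as positive control.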
Cycloheximide cs – counter-screen hit for Shiga toxin inhibitors, cycloheximide | cell reporter, cycloheximide protein synthesis inhibition counterscreen | max response, % | actives 12% (n = 300,000) | AID 2314; in the data active means max response mostly above about 13%, no sharp cut-off; inactive means mostly below about 14%; further: read at 38.3 µM for the half of the compounds with a filed dose; 0% is about no effect
Pf growth 96h – P. falciparum growth inhibition at 96 hour, primary screen for plastid delayed-death inhibitors | P. falciparum luciferase reporter growth, 96 h | Potency, µM (doses to about 28.7 µM), for inactives: top-dose activity change, negative = inhibition, actives largely listed as inhibitors | actives 6.9% (n = 320,000) | AID 504834; further: potency means the concentration at half of the fitted maximal effect; on the % scale 0 is the no-effect control and ±100 the full control effect
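Luminescence readout: decreased luciferase signal marks inhibited growth of reporter-expressing P. falciparum in infected red cells (2% hematocrit, 0.05% parasitemia final), exposed to compound two generations (96 h, 37 C, 5% CO2).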
Active calls of the source: *; ? = inconclusive; . = no result given; + = active, no number. Hits are enriched below; roughly 21% of the tested compounds scored in any of these assays. Unless noted, the call rests on the fitted dose curve; in most records, active means well fitted curve in the direction sought with a large enough effect; inconclusive means small, poorly fitted or top-dose-only effect, or another doubt; inactive means no such curve, though single readings can be large; an effect the other way counts as inactive or inconclusive.

SMILES	Shiga toxin inh	Pf growth 48h	Sm TGR inh	NS1 function inh	Cycloheximide cs	Pf growth 96h
COCCC(=O)N1CCC(Oc2ccc(C(=O)NC3CCCCC3)cc2)CC1	-2	-11%	6%	13%	-1	?
CCN1CC2=C(OC(N)=C(C#N)C2c2cccs2)/C(=C\c2cccs2)C1 (stereo unspecified)	-7	.	-21%	2%	-2	9.3µM*
FC(F)(F)c1cnc(NNC(=S)Nc2ccccc2Cl)c(Cl)c1	-9	?	1%	-32%	0	?
C=CCn1cn[nH]c1=S	-4	21%	3%	2%	-1	35%
COc1ccc(CC(=O)NCC(c2cccs2)S(=O)(=O)c2ccc(C)cc2)cc1 (stereo unspecified)	.	.	0%	.	.	.
Cc1ccc2occ(/C=C/C(=O)O)c(=O)c2c1	30	8%	36%	-58%	20	4%
Cc1ccc(Cl)cc1N1CCN(CCCNC(=O)c2nnc(Cc3cccc(Cl)c3)o2)CC1	-3	.	1%	.	-5	.
CCOc1ccc(NC(=O)c2sc3nc(N4CCOCC4)c4c(c3c2N)CCCC4)cc1	2	?	-11%	5%	-3	13µM*
N#Cc1ccc(-c2csc(NNC(=O)c3ccccc3)n2)cc1	-4	12µM*	-7%	12%	1	3.7µM*
CC(Sc1nc2ccccc2o1)C(=O)O (stereo unspecified)	79*	170%	2%	-4%	37*	-5%
O=C(NC1CC1)C1=C[C@@H](c2ccccc2)C[C@@H](OCCCCO)O1	-2	8%	-13%	-1%	1	7%
O=C(NCCCn1ccnc1)C(=O)Nc1ccccc1	28	24%	.	5%	16*	40%
O=C(Nc1ccc(N2CCCC2)cc1)c1cccc(-c2cc3ccccc3oc2=O)c1	14	9%	-15%	?	8	0.41µM*
COc1ccc(NC(=O)N(Cc2nnc3n2CCCCC3)c2ccc(OC)c(Cl)c2)cc1	.	.	1%	.	.	.
Cc1oc(C(C)(C)C)cc1C(=O)Nc1ccc2c(c1)OCO2	79*	34%	?	-36%	32*	26%
CC(NC(=O)CCc1nnc(Cc2cccc(C(F)(F)F)c2)o1)C1CC1 (stereo unspecified)	92*	3%	8%	-1%	53*	32%
Cc1noc(C)c1Cc1ccc(O)cc1	0	-8%	-8%	-1%	-1	-3%
Cn1c(N)c(C(=O)COC(=O)Cc2ccsc2)c(=O)n(C)c1=O	8	20%	-5%	4%	-2	10µM*
C#CCOCCOCCOCCNc1nc(N2CCN(C(=O)CCCCCCCCCCNC(=O)Cn3cc(C[C@@H](C)O)nn3)CC2)nc(N2CCN(C(=O)CCCCCCCCCCNC(=O)[C@@H](CCSC)n3cc(CCO)nn3)CC2)n1	.	0.19µM*	-6%	.	.	0.15µM*
O=C(N/N=C/c1ccccc1)c1ccco1	100*	76%	4%	-7%	36*	40%
CCN1C(C(=O)c2ccccc2)=C(OC(=O)c2ccc(OC)cc2)c2ccccc2S1(=O)=O	.	.	6%	.	.	.
CS(=O)(=O)c1cccc(-c2nnc(NC(=O)c3ccc(S(=O)(=O)N4CCCC4)cc3)o2)c1	.	?	5%	.	.	13µM*
COc1ccc(-c2cc(C(F)(F)F)nc(SCC(=O)N3CCCCC3)n2)cc1	.	.	1%	.	.	.
C[C@H](CCC(=O)O)[C@H]1CC[C@]2(C)[C@@H]3C(=O)C[C@H]4C(C)(C)[C@@H](O)CC[C@]4(C)[C@H]3C(=O)C[C@@]12C	.	.	.	0%	.	.
Cc1c(C(=O)/C=C/N(C)C)nnn1-c1ccc(F)c(Cl)c1	76*	46%	-13%	-6%	33*	32%
SMILES	Shiga toxin inh	Pf growth 48h	Sm TGR inh	NS1 function inh	Cycloheximide cs	Pf growth 96h
Cc1cccc(OCC(=O)NCc2ccc(F)cc2)c1	.	-11%	-7%	2%	-2	-12%
CC1(C(=O)N/N=C/c2ccccc2)CC1(Cl)Cl (stereo unspecified)	.	0%	-5%	-2%	26*	3.3µM*
O=C1NC(=O)N(Cc2ccc(F)cc2)C(=O)/C1=C\c1ccc(N2CCCC2)cc1	-6	8%	1.3µM*	-1%	-2	1%
O=C(Nc1ccc(Cl)cc1)c1ccc(S(=O)(=O)N2CCOCC2)cc1	23	-19%	3%	-8%	-9	?
COC(=O)c1ccc(C2C(C(=O)c3ccc(C)o3)=C(O)C(=O)N2c2cc(C)on2)cc1 (stereo unspecified)	-1	0%	?	12%	3	?
CCN(CC)C(=O)c1sc2c(c1C)c(=O)n(-c1ccc(Cl)c(Cl)c1)c(=O)n2CC(=O)Nc1cccc(OC)c1	.	.	-1%	.	.	.
O=C(NC(=S)Nc1cccc(O)c1)c1ccco1	94*	84%	7.9µM*	1%	54*	146%
c1ccc(-c2ccc(-c3[nH]ncc3CN3CCC(N4CCSCC4)CC3)cc2)cc1	48*	-27%	-2%	3%	7.3*	0%
COc1ccccc1NC(=O)Cc1nnc(SCC(=O)c2ccccc2)n1C	24	4%	0%	-3%	-3	-20%
Cc1onc(-c2ccccc2)c1CNC(=O)C1COc2ccccc2O1 (stereo unspecified)	-14	13µM*	8%	-4%	0	?
CSCC(C)N1CCC(n2nccc2NC(=O)CCCc2ccccc2)CC1 (stereo unspecified)	-8	-9%	-13%	-9%	1	?
COc1cccc(N2C(=O)Nc3ccc(Br)cc3C2(O)C(=O)NCCCOC(C)C)c1 (stereo unspecified)	-5	2%	4%	3%	-6	?
N#Cc1ccccc1Cn1c(SCC(=O)Nc2ccc(F)cc2)nc2ccccc21	.	.	6%	.	.	.
COc1ccc(C(CC(=O)N2CCCC2)c2c(OC)cc(OC)c3ccc(=O)oc23)cc1 (stereo unspecified)	-12	?	-4%	0%	-3	?
CCc1cccc(CC)c1NC(=O)c1ccccc1CCc1ccccc1	-5	15µM*	1%	-15%	-4	0%
CCc1ccc(/C=C/C(=O)c2ccc(N3CCOCC3)cc2)cc1	+	12%	26%	10%	15*	-25%
O=C(N/N=C/c1ccc([N+](=O)[O-])o1)c1ccccc1NS(=O)(=O)c1cccs1	1	?	28µM*	-4%	-3	?
Cc1cnc(NC(=O)Nc2ccc(OCc3ccccc3)cc2)c(Br)c1	26	23%	-3%	1%	16*	2%
Cc1cccc(N(CC(=O)NCc2ccc3c(c2)OCO3)C(=O)CCC(=O)Nc2ccccn2)c1C	-8	5.9µM*	-3%	-66%	-1	.
COc1ccc(C(CNC(=O)CCC(=O)c2ccc(C)s2)N2CCOCC2)cc1 (stereo unspecified)	.	?	-24%	.	.	?
Cn1cnc(S(=O)(=O)N2CCCC(C(=O)NCc3ccccc3Cl)C2)c1 (stereo unspecified)	.	.	1%	.	.	.
CCOc1nc(-c2ccncc2)nc2ccccc12	-3	?	2%	-22%	-2	?
COc1cnc(N(C)C)nc1Sc1ccc(Cl)cc1	-10	-17%	12%	-46%	10	61%
CN(C)c1ccc(C(=O)Nc2c(C(=O)NC(C)(C)C)oc3ccccc23)cc1	.	.	9%	.	.	.
O=c1ccc2c(o1)/C(=C/C=C(Cl)Cl)CCC2	24	0%	22µM*	?	20	?
